HIV RNase H inh-1 – HIV-1 RT RNase H inhibitors, primary screen, biochemical, fluorescence. Gag-Pol polyprotein (Human immunodeficiency virus type 1 group M subtype B (isolate …. RT-RNase H RNA/DNA duplex cleavage. inhibition, % at 10 µM. actives 1.9% (n = 65,000); in the data active = inhibition above about 50%
HIV RNase H inh-2 – HIV-1 RT RNase H inhibitors, retest, confirmation, biochemical. Recombinant RT RNase H, fluorescent RNA/DNA duplex cleavage. actives 39% (n = 1,000). AID 651, 2007. inhibition, % at 10 µM. shares compounds with HIV RNase H inh-1; in the data active = inhibition above about 48%
Starred values were filed as active, the others as inactive; ? = inconclusive. The full list was thinned out, with hits kept by preference.

SMILES	HIV RNase H inh-1	others
CCOC(=O)c1cc2occc2n1CC(=O)N1CCCc2ccccc21	-17.4
Cc1cccn2c(=O)c3cc(C(N)=S)c(=N)n(CCCOC(C)C)c3nc12	68.6*	HIV RNase H inh-2=8.8
COc1ccc(-n2nc(C(=O)NCC(=O)NCc3ccco3)c3ccccc3c2=O)cc1	-9.6
CCOC(=O)c1cnc(SCC(=O)Nc2ccc(NC(=O)CC)c(OC)c2)nc1N	-9.7
CCCCCn1c(N2CCN(c3cccc(Cl)c3)CC2)nc2c1c(=O)[nH]c(=O)n2C	-10.0
COc1ccc(C2N(c3cc(Cl)ccc3OC)C(=O)C3CCCN32)cc1OC (centres undefined)	-10.1
O=S(=O)(c1ccc2ccccc2c1)N1CCCCC1	-91.8
c1ccc2c(c1)[nH]c1nc(SCCN3CCOCC3)nnc12	82.7*	HIV RNase H inh-2=0.3
c1ccc(Cc2nnc3sc(-c4ccncc4)nn23)cc1	92.5*	HIV RNase H inh-2=66.1*
COc1cc(OC)c(C2CC(=O)N3CN(c4ccccc4)CSC3=C2C#N)cc1OC (centres undefined)	33.2
O=C(c1ccc2c3c(cccc13)CC2)N1CCOCC1	6.4
CS(=O)(=O)N1CCCC(C(=O)NCCCN2CCOCC2)C1 (centres undefined)	-8.5
O=S(=O)(c1ccc2c(c1)OCCO2)N1CCC(n2nnc3cc(F)ccc32)CC1	-2.1
COc1cc2cc(CN(Cc3cccnc3)C(=O)NCc3ccccc3)c(=O)[nH]c2cc1OC	-10.0
CCOC(=O)Cc1csc(-n2sc3ccccc3c2=O)n1	97.2*	HIV RNase H inh-2=67.0*
COC(=O)CSc1nnc(CNc2ccc(OC)cc2)n1C	2.9
CC(=O)N1CCc2cc(S(=O)(=O)NCCC3=CCCCC3)ccc21	-1.6
Cc1cccc(OCC(=O)Nc2ccc(N3CCCC3)cc2)c1C	7.9
CC(=O)Oc1ccc(NC(=O)CSc2ccccc2)cc1	-31.2
CCOC(=O)c1ccc(NC(=O)CC2SC(=NC)N(C)C2=O)cc1 (centres undefined)	-3.4
CCOC(=O)c1c(/N=C/N(C)C)sc(C(=O)OC)c1C	-9.9
CCn1c2ccccc2c2nnc(SCC(=O)Nc3ncccn3)nc21	-4.7
O=C(CSc1nc2ccccc2[nH]1)NCCCn1ccnc1	3.4
Cc1ccc(C2C(C#N)=C(N)Oc3c2sc2ccccc32)o1 (centres undefined)	23.7
CC(C)(C)C1=Nn2c(nnc2-c2ccccc2F)SC1	-15.7
SMILES	HIV RNase H inh-1	others
COc1ccccc1NC(=O)c1ccc(NC(=O)CSc2nnnn2C)cc1	-0.1
O=C(NCCn1ccc2ccccc21)c1ccc(S(=O)(=O)N2CCOCC2)cc1	-8.7
S=C(c1ccc(-c2cccc(Cl)c2)o1)N1CCOCC1	84.5*	HIV RNase H inh-2=1.1
O=C(c1ccco1)N1CCN(C(=O)c2snc3ccc(Cl)cc23)CC1	86.4*	HIV RNase H inh-2=-3.1
CCOc1ccccc1-c1nc(-c2ccc(NC(=O)c3ccc(Br)o3)cc2)no1	6.7
CC(C)Cn1c(SCC(=O)c2ccc(Cl)s2)nnc1-c1ccco1	-55.3
Cc1nc2c(cnn2-c2ccc(Cl)cc2)c(=O)n1-c1ccc2c(c1)OCCO2	-27.5
O=C(Nc1ccccc1)N(C1=NCCC1)c1ccc(OC(F)F)cc1	-10.2
O=C(N1CCOCC1)N1CCC(n2nnc3cc(F)ccc32)CC1	83.5*	HIV RNase H inh-2=33.7
C=CCn1c(N(C)C)nc2c1c(=O)[nH]c(=O)n2C	-11.0
O=C(CCN1C(=O)CSC1=O)Nc1ccccc1	2.0
CC(=O)c1cccc(NC(=O)NC(C)c2ccncc2)c1 (centres undefined)	-9.3
CC(=O)c1ccc(C(=O)Nc2nnc(-c3ccc(Cl)cc3)o2)cc1	14.0
c1ccc(-c2nn3c(-c4ccccc4)nnc3s2)cc1	-27.3
CC(C)CCNC(=O)CN(Cc1ccc2c(c1)OCO2)C(=O)Cn1nnc(-c2cccs2)n1	11.9
Cc1ccc(S(=O)(=O)Nc2ccc3nc(-c4cccn4C)[nH]c3c2)cc1	8.1
CCC(C)c1ccc(O)c(NC(=O)c2cncc(Br)c2)c1 (centres undefined)	2.8
CCOC(=O)C(NC(C)=O)C(OC(C)=O)c1cccc(N(CCO)CCO)c1 (centres undefined)	-0.5
CC(C)COP(=O)(c1ccc(N(C)C)cc1)C(O)c1ccccn1 (centres undefined)	2.7
CCOC(=O)c1cc(NC(=O)c2c(C)noc2C)cc(C(=O)OCC)c1	-8.3
Cc1sc2nc(SCC(=O)N3CCOCC3)[nH]c(=O)c2c1C	-4.0
COc1ccc(Nc2nc(C)cc(C)c2C(N)=O)c(OC)c1	0.7
Cc1cc(C)cc(NC(=O)NCc2nnc(SCc3ccccc3)n2C)c1	82.3*	HIV RNase H inh-2=46.7
O=S(=O)(c1ccc(S(=O)(=O)N2CCCN(Cc3ccccc3)C2)cc1)N1CCCCCC1	-4.5
CCOC(=O)c1ccc(N2CSC3=C(C#N)C(c4ccc(OC)cc4OC)CC(=O)N3C2)cc1 (centres undefined)	16.4
SMILES	HIV RNase H inh-1	others
Cc1nnc(SCc2ccccc2F)n1NCc1cccs1	-25.9
Cc1ccc(Nc2nnc(SCC(=O)NCc3ccco3)s2)cc1	4.3
CC(=O)C1=C(C)NC(SCC(=O)c2ccccc2)=C(C#N)C1CC(C)C (centres undefined)	15.2
CCC(=O)N1CCN(c2ccccc2NC(=O)COc2cc(C)ccc2C(C)C)CC1	-1.7
CCOC(=O)N1CCN(c2cc(C)c(C(C)=O)cc2F)CC1	-6.9
Cn1c(SCC(=O)Nc2ccc3c(c2)OCCO3)nnc1-c1ccccn1	-3.1
COc1ccc(C2=Nn3c(nnc3-c3ccccc3)SC2)cc1OC	-1.8
CC(=O)N1CCc2cc(S(=O)(=O)NCCN3CCC(C)CC3)ccc21	-0.5
COCc1cc(C)nc(SCC(=O)N2CCC(C)CC2)c1C#N	-14.9
COc1ccc(/C(O)=C2\C(=O)C(=O)N(c3cc(C)on3)C2c2ccccc2OC)cc1 (centres undefined)	7.9
O=C(COC(=O)C1CCCCC1)Nc1ccc(N2CCCCC2)cc1	6.8
COc1ccc(NCc2nnc(SCC#N)n2-c2ccccc2OC)cc1	-7.3
CCCc1[nH][nH]c(=O)c1C(c1ccccc1)C(C#N)C#N (centres undefined)	-71.1
COc1ccc(S(=O)(=O)N2CCCCC2)cc1C(C)C	-89.4
Cc1ccc(C(=O)c2coc3ccc(O)c(CN4CCN(C)CC4)c23)cc1	-9.3
Cc1cc(NC(=O)CN2CCc3ccccc3C2)nc2c1c(=O)oc1ccccc12	57.8*	HIV RNase H inh-2=48.4
CCn1c(N)c(C(=O)NC)sc1=S	1.3
O=C(/N=C1\NC(=O)C(F)(C(F)(F)F)S1)NC1CCCCC1 (centres undefined)	86.7*	HIV RNase H inh-2=30.0
COCC(C)n1c(SCC(=O)NC(=O)Nc2ccc3c(c2)OCCO3)nc2ccccc2c1=O (centres undefined)	-24.6
CC(C)(C)c1ccc(O)c(N)c1	86.1*	HIV RNase H inh-2=?
CC(C)C(c1nnnn1Cc1ccccc1)N(CCCO)Cc1cc2cc3c(cc2[nH]c1=O)OCO3 (centres undefined)	89.0*	HIV RNase H inh-2=11.0
CCOc1ccccc1N1CCN(S(=O)(=O)c2cccc3nsnc23)CC1	-4.1
CCOc1ccccc1N(C(=O)Cn1nnnc1-c1ccc(C)o1)C(CC)C(=O)NC(C)(C)C (centres undefined)	-6.5
CC(C)(C)n1nnnc1C(c1cc2cc3c(cc2[nH]c1=O)OCCO3)N1CCSCC1 (centres undefined)	4.2
Cc1cccc(-c2nc(CN3CCCC(C(=O)NC4CCCCC4)C3)c(C)o2)c1 (centres undefined)	9.7
O=C(Nc1nc(-c2cccnc2)cs1)c1ccc(S(=O)(=O)N2CCOCC2)cc1	-1.2
N#CC1=C(N)Oc2cc(O)ccc2C1c1cccs1 (centres undefined)	-38.9

Bioassay records as filed in PubChem.
